Rows were chosen to be rich in hits. Some 3.5% of all compounds tested hit in one or more screens of this group.
mHTT CaM bind = mHTT-calmodulin interaction abrogation. P42858. AlphaScreen His-mHTT/GST-CaM binding, luminescence. 190,000 compounds, 3.6% hits. inhibition, % at 15 µM;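 also: 0% = both proteins with DMSO and 100% = one protein alone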
Pf apPOL block = Pf-apPOL DNA polymerase inhibition | Recombinant Pf-apPOL, molecular beacon fluorescence, 1.5 h | 210,000 compounds, 0.25% hits | inhibition, % at 10 µM
Numbers without * were called inactive; . = not tested or not shown. Rule as the data show it: active = inhibition above about 50%; inactive = the rest.

SMILES | mHTT CaM bind | Pf apPOL block
Cc1ccc(-c2csc(Nc3ccccn3)n2)c(C)c1 | 3 | -1
O=C1/C(=C/c2cc([N+](=O)[O-])c(Cl)cc2Cl)Sc2ccccc21 | 19 | 4
COc1ccc(C)c2c1NC(c1ccc(Br)cc1)C1CC=CC21 (stereo unspecified) | 72* | -7
O=C(CCc1csc(NC(=O)c2ccc(F)cc2)n1)Nc1nc(-c2ccco2)cs1 | 58* | 10
Cc1cc(NC(=O)Cc2csc(NC(=O)c3ncccn3)n2)no1 | 100* | -2
Cc1cc(Nc2ccc(O)cc2)c2cc(Cl)ccc2n1 | 17 | -7
O=C(Nc1nnc(COc2ccccc2)o1)C1=COCCO1 | 26 | -4
COc1cccc(C2C(C#N)=C(N)N(c3c(F)cccc3F)C3=C2C(=O)CC(C)(C)C3)c1 (stereo unspecified) | -2 | 1
Cc1c(Cl)cccc1NC(=O)N1CCC2(CC1)Nc1cc(F)ccc1-n1cccc12 | 41 | -2
Fc1ccc(C2Nc3ccc(F)cc3C3C=CCC32)cc1 (stereo unspecified) | 94* | -1
Cc1ccc(-c2ccc(/C=C3\C(=O)NN(c4ccc(F)cc4)C3=O)o2)c([N+](=O)[O-])c1C | 40 | 6
CN1N=C(c2ccc3ccccc3c2)CC1c1ccc(C(F)(F)F)cc1 (stereo unspecified) | . | 1
CCCC(=O)N1CCc2c(c(COCc3ccc(C)cc3)nn2C)C1 | 3 | -6
Cc1ccc(C)c(Sc2cc(N3CCC(C(=O)NCCN4CCCC4)CC3)ncn2)c1 | 3 | -16
O=C(c1cc(C2CC2)[nH]n1)N1CCc2nc3cc(-c4ccccc4Cl)[nH]n3c(=O)c2C1 | 59* | 26
O=[N+]([O-])c1ccc(Cl)cc1Sc1nc2ccccc2[nH]1 | -3 | -6
COc1ccccc1CNc1ccc2c(c1)ncn2-c1ccccc1 | 69* | 8
COCCN=C1Nc2ccccc2NC12CCCN(S(=O)(=O)c1ccc(C)c(F)c1)C2 (stereo unspecified) | 36 | -5
CCN1CCN(CCNC(=O)C2CCN(Cc3cn(C)c4ccc(OC)cc34)CC2)CC1 | -6 | 2
Cc1cc(N2CCN(C)CC2)nc2ccc(NC(=O)/C=C/c3cccc(Cl)c3)cc12 | 94* | -8
CN(C)S(=O)(=O)c1cc(C(=O)Nc2cccnc2)c(Cl)cc1Cl | 5 | -2
COc1cc2c(cc1OC)C(C(=O)N(C)CCc1ccccn1)C(c1ccccc1F)N(C)C2=O (stereo unspecified) | -13 | -7
N#CC1=C(N)OC2=C(C(=O)CC(c3ccccc3)C2)C1c1ccc(Cl)cc1Cl (stereo unspecified) | 69* | -6
C=CCN1C(=O)NC(=O)/C(=C/c2ccc(-c3ccc([N+](=O)[O-])cc3C)o2)C1=O | 5 | 3
CCc1ccc(OCCNc2cc(N3CC(C)NC(C)C3)ccc2[N+](=O)[O-])cc1 (stereo unspecified) | 100* | -1
SMILES | mHTT CaM bind | Pf apPOL block
CC[C@@]1(O)C(=O)OCc2c1cc1n(c2=O)Cc2cc3c(CN(C)C)c(O)ccc3nc2-1 | . | 84*
CNC(=O)N1CCC(n2c(C)nc(C(=O)N3CCCC3)c2C)CC1 | 2 | -4
N#Cc1c2c(c(NCCCN3CCOCC3)n3c1nc1ccccc13)CCC2 | 6 | 67*
CN(C)c1ccc(NC(=O)CCN2CCN(C3c4ccccc4-c4ccccc43)CC2)cc1 | 93* | -5
CC1(C)CC(=O)C2=C(C1)N=C1c3ccccc3C(=O)C1C2c1ccc(Cl)cc1 (stereo unspecified) | 68* | -3
Cc1[nH]c2ccc(Cl)cc2c(=O)c1CN1CCCC1 | 0 | 0
CCc1nn(-c2ccc(OC)cc2)c(CC)c1C(=O)N1CCOCC1 | 1 | 0
c1nc(NCCN2CCOCC2)c2sc3nc(N4CCOCC4)c4c(c3c2n1)CCCC4 | 55* | 0
COc1ccc(C=C2Oc3c(CN4CCN(CCO)CC4)c(O)cc(C)c3C2=O)cc1OC | 19 | -14
Cc1ccccc1NS(=O)(=O)c1ccc(-c2ccccc2)cc1 | 80* | -14
Cc1c(NC(=O)c2cc([N+](=O)[O-])ccc2Cl)c(=O)n(-c2ccccc2)n1C | -1 | -1
COc1ccc(-c2[nH]ncc2-c2ccc(F)cc2)c(O)c1 | 39 | -6
COCCNC(=O)C1CCN(Cc2cc(OC)c(OC)c(OC)c2)CC1 | -4 | -6
CCC(C)c1cc([N+](=O)[O-])cc([N+](=O)[O-])c1OC(=O)OC(C)C (stereo unspecified) | 51* | -10
O=C1CCCc2oc3ccc(NS(=O)(=O)c4cc([N+](=O)[O-])ccc4Cl)cc3c21 | 27 | 10
CC(=O)N=Cc1c(C)c(C#N)c(=O)n(C)c1O | 0 | .
N#Cc1c2c(c(NCCN3CCOCC3)n3c1nc1ccccc13)CCCC2 | -4 | -1
COc1ccccc1N1CCN(C(C)C(=O)Nc2ccc(F)cc2)CC1 (stereo unspecified) | 8 | -3
O=C(NCc1cccnc1)c1cnn2c(-c3ccc(Cl)cc3)ccnc12 | -12 | -5
Cc1oc(C)c2c(=O)cc(-c3ccc4c(c3)OCO4)cc(O)c12 | 53* | 6

High-throughput results from PubChem BioAssay.
